# Assay outcomes (PubChem BioAssay)
# In the library only some 9.2% were active in any assay of this set; here they are far more common.
# FLuc counter: counter-screen for miR-21 project: firefly luciferase inhibitors or activators | P08659 | purified FLuc, Km substrates, luminescence inhibition | Potency, µM (titrated, usually from 57.5 µM), hits mostly inhibitors | 6.9% of 360,000 active; further: nearly all actives have a fitted effect of over 55% in size
# Target sequence (P08659 whole entry, looked up): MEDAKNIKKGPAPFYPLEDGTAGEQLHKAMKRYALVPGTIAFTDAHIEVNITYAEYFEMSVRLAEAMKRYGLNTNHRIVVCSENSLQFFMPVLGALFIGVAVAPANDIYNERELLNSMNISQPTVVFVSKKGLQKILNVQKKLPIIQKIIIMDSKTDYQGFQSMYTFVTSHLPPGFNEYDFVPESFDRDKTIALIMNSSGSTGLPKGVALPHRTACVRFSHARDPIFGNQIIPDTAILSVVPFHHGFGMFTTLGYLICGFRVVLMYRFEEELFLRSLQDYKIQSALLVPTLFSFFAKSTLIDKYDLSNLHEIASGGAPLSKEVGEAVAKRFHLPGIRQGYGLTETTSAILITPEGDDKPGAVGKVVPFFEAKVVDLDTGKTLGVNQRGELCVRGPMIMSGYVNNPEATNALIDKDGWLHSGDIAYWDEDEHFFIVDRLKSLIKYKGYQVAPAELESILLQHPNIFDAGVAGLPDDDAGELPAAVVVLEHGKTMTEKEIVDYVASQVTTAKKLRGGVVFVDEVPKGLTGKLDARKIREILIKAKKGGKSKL
#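 Purified P. pyralis luciferase (10nM final) with 10uM D-luciferin and 10uM ATP (Km levels) in 50mM Tris acetate pH 7.5, 10mM Mg acetate, 0.01% Tween-20, 0.05% BSA; qHTS 6-point titration, ~60 µM downward; luminescence read.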
# ELG1 repair inh: inhibitors of ELG1-dependent DNA repair in HEK293T cells. 2.3% of 330,000 active. HEK293T ELG1-luciferase reporter, luminescence, 16 h; DNA damage induced by 5-fluorouridine. Potency, µM (titrated, usually from 46.1 µM), most hits filed as inhibitors; further: nearly all actives have a fitted effect of over 55% in size
#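 Overnight (16 hr) co-exposure of 2,000 cells/well to 5-fluorouridine and compound at 37 °C preceded detection. Luciferase was quantified via ONE-Glo luminescence; loss of signal denotes inhibition.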
# ELG1 genotoxic: induces genotoxicity in HEK293T cells with luciferase-tagged ELG1 | HEK293T ELG1-luciferase reporter, luminescence, 16 h | Potency, µM (doses to about 46 µM), actives largely listed as activators | 1.3% of 330,000 active | AID 504466; further: nearly all actives have a fitted effect of over 60% in size
#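 DMSO vehicle served as control against compound-treated ELG1-luciferase HEK293T cells; exposure lasted 16 hr at 37 °C and 5% CO2, followed by ONE-Glo luminescence detection after 30 min.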
# SMN2 splice enh: enhancers of SMN2 splice variant expression | 2.8% of 210,000 active | Potency, µM (titrated, usually from 46.1 µM), actives largely listed as activators | HEK293 SMN2-luciferase splicing reporter, luminescence, 30-36 h | AID 1458; further: nearly all actives have a fitted effect of over 55% in size
#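 HEK293 cells carry an SMN2 minigene-luciferase reporter in which exon 7 inclusion puts luciferase in frame. Cells were seeded at 2000 cells/well, attached for 10-12 hours, then exposed to compounds for 30-36 hours at 37C before ONE-Glo luminescence.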
# Rab9 promoter act: Rab9 promoter activation | Huh7 Rab9 promoter-luciferase reporter, luminescence, 24 h | 2.8% of 320,000 active | Potency, µM (series often up to 9.22 µM), hits mostly activators; further: nearly all actives have a fitted effect of over 60% in size
#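 Quantitative HTS format; Huh7 Rab9-luciferase reporter cells (1500/well) receive compound 2 h post-plating, incubate 24 h at 37 °C, then get luciferase reagent for 10 min before luminescence reading.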
# NPC1 prom act: activators of NPC1 promoter; Potency, µM (top dose mostly 9.22 µM), most hits filed as activators; AID 485313; Huh7 NPC1 promoter luciferase reporter, 24 h; 2.4% of 320,000 active; further: nearly all actives have a fitted effect of over 60% in size
#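 Luciferase expression driven by the NPC1 promoter was measured in stably transfected Huh7 cells after a 24 h compound incubation, using a luciferase reagent and a luminescence read.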
# Hits are given with their value; . = inactive; ? = inconclusive; / = no result given; [ ] = remark or other dose. The call rests on the fitted dose curve; in most records, active means well fitted curve in the direction sought with a large enough effect; inconclusive means small, poorly fitted or top-dose-only effect, or another doubt; inactive means no such curve, though single readings can be large; an effect the other way counts as inactive or inconclusive.
SMILES,FLuc counter,ELG1 repair inh,ELG1 genotoxic,SMN2 splice enh,Rab9 promoter act,NPC1 prom act
CCCCNC(=O)c1cnc2sc(N3CCCCCC3)nn2c1=O,.,/,/,/,/,/
CC(C)(C)n1[nH]c2c3c(ccc2c1=O)C(=O)c1ccccc1C3=O,.,.,.,?,.,.
COc1ccc(-c2nc(CS(=O)CC(=O)NC(C)CCc3ccccc3)c(C)o2)cc1OC (stereo not given),.,18µM,.,/,.,.
CCCN(Cc1cccs1)C(=O)Nc1ccc(F)c(Cl)c1,.,/,/,/,/,/
O=C(CC(c1cccs1)S(=O)(=O)c1ccccc1)c1ccc(F)cc1 (stereo not given),3.4µM,?,.,.,.,.
COc1cccc(/C=N/NC(=O)CN2CC(c3ccccc3)CC2=O)c1O (stereo not given),12µM,.,.,.,.,.
COc1cc2ccccc2cc1C(=O)Nc1ccc(CN2CCOCC2)cc1,15µM,?,.,/,.,.
CC(=O)Nc1ccc(C(=O)Nc2nc(-c3cccnc3)cs2)cc1,?,.,.,?,.,.
O=C(Nc1nc(-c2ccco2)cs1)c1ccccc1,11µM,?,?,.,?,?
CC(=O)Oc1ccc2c(c1)C(=O)c1ccccc1CO2,4.8µM,?,?,.,.,.
Cc1oc2cc3oc(=O)c(CCC(=O)N(C)CC(=O)O)c(C)c3cc2c1C,7.57µM,.,.,/,.,.
Cc1cc2nn(-c3cccc4ccccc34)nc2cc1N,4.8µM,?,13µM,13µM,2.8µM,?
COc1ccc(C(=O)N2N=C(c3ccc(NS(C)(=O)=O)cc3)CC2c2cccs2)cc1 (stereo not given),.,18.3µM,.,/,.,.
Cc1ccc2c(=O)c(C(=O)c3cccc(Cl)c3)cn(CC(=O)NCc3ccc(F)cc3)c2n1,.,/,/,.,/,/
COC(=O)Nc1sc2c(c1C(N)=O)CCCCCC2,?,.,.,.,.,.
Cc1ccc(C(=O)Nc2ccccc2NC(=O)c2ccc(C)o2)o1,.,.,.,.,.,.
COc1ccc(/C=C/C(=O)OCC(=O)Nc2cc3oc4ccccc4c3cc2OC)cc1,.,.,.,.,.,.
COc1cccc(NC(=O)Nc2nnc(Cc3ccccc3)s2)c1,.,.,.,/,.,.
COc1ccc(Cl)cc1-c1nc(-c2ccc(Br)o2)no1,.,?,.,?,?,?
CC(C)N=C1NN=C(c2cccs2)CS1,24µM,?,?,11µM,0.79µM,3.2µM
COc1cc2[nH]c(=O)n(CCCC(=O)NCc3ccccc3)c(=O)c2cc1OC,.,/,/,.,/,/
CC(=O)NC(=S)Nc1ccc2oc(-c3cc(F)c(F)cc3Cl)nc2c1,.,?,4.6µM,5µM,0.5µM,?
CC(C)(C)c1ccc(C(=O)CS(=O)(=O)c2ccccc2)cc1,2.1µM,?,?,.,0.89µM,1.4µM
O=C(Cn1cnc2c(NCc3ccccc3)ncnc21)NCC1CCCO1 (stereo not given),/,.,.,/,/,/
COC(=O)C1=C(C)NC(=O)/C1=C\c1cc(C)n(-c2ccccc2F)c1C,12µM,?,.,25µM,.,.
SMILES,FLuc counter,ELG1 repair inh,ELG1 genotoxic,SMN2 splice enh,Rab9 promoter act,NPC1 prom act
Cn1c(SCCOc2ccccc2Cl)nnc1-c1cccs1,?,?,.,.,.,.
CC(=O)c1ccc(N2CCN(c3ncnc4c3c(-c3ccccc3)cn4-c3ccc(C)c(Cl)c3)CC2)cc1,.,/,/,/,/,/
O=C(N/N=C/c1cc(Cl)ccc1O)c1ccc(Br)cc1,?,?,.,.,.,.
CCOc1ccc(NC(=O)Cn2nc(C(N)=O)c3ccccc3c2=O)cc1S(=O)(=O)N1CCCC1,.,.,.,/,.,.
CCCc1nn(C)c(C(=O)Nc2cccc(C)c2)c1Cl,16.9µM,?,?,.,?,?
Cn1cccc1/C=C1\SC(=S)N(Nc2ccccc2)C1=O,?,?,.,/,.,.
CCS(=O)(=O)C1=NSC2=NC(=O)/C(=C\c3ccc(OC(=O)c4ccco4)c(OC)c3)C(=N)N21,21µM,.,.,/,.,.
CCOC(=O)c1cnc(SCc2ccc(C)cc2)nc1N,17µM,?,23µM,11µM,.,?
CC(C)(C)n1ncc2c(=O)n(Cc3cccc(C(F)(F)F)c3)cnc21,.,/,/,/,/,/
COc1ccc(CNC(=O)c2ccc(N(C)S(=O)(=O)c3ccc(C)cc3)cc2)cc1,.,21µM,.,/,.,.
Cc1cccc(NC(=O)c2nc[nH]c2C(=O)N[C@@H](CCCCNC(=O)OC(C)(C)C)C(=O)OC(C)(C)C)c1,.,15µM,.,/,.,.
O=C1CCC(=O)N1c1ccc(-c2nc3sc4c(c3c(=O)o2)CCC4)cc1,21µM,.,.,/,.,.
CCC(Sc1nc2ccccc2c(=O)n1CCc1ccc(OC)c(OC)c1)C(=O)N(CC)CC (stereo not given),.,/,/,/,/,/
CN(C(=O)COC(=O)c1cnc(Cl)c(Cl)c1)C1CCCCC1,/,?,.,/,/,/
Cc1ccc(Cl)cc1NC(=O)C1CCCN(S(=O)(=O)c2c(C)noc2C)C1 (stereo not given),.,?,/,.,.,.
Cc1noc(NS(=O)(=O)c2ccc(NC(=O)c3oc4ccc(Cl)cc4c3C)cc2)c1C,16.9µM,.,.,/,.,.
CNC(=O)CSc1nc2ccccc2c(=O)n1CCc1ccccc1,.,.,.,/,.,.
S=c1nc(-c2ccccc2)c(-c2ccccc2)n[nH]1,.,.,.,/,.[1.84 µM],.
CCN1CCN(c2ccc(N=Cc3ccccc3O)cc2)CC1,21.3µM,.,.,.,.,.
CCOc1cccc(/C=N/NC(=O)c2cc(-c3cccn3C)n[nH]2)c1O,15.1µM,?,?,/,.,.
COc1cccc(-c2nn(-c3ccc(C)cc3)cc2C(=O)NCC(c2cccs2)N2CCOCC2)c1 (stereo not given),?,?,.,/,.,.
CCOc1ccc(OCCC(=O)OCC(=O)NCc2ccc(Cl)cc2)cc1,.,?,.,/,.,.
COc1cccc(Nc2ncnc3sc(C)cc23)c1,16.9µM,?,?,/,?,.
O=C(c1ccc2c(c1)CCN2S(=O)(=O)c1ccc(Cl)cc1)N1CCN(c2ccc(F)cc2)CC1,.,/,/,.,/,/
CCCCOC(=O)Nc1ccc(S(=O)(=O)Nc2nc(C)cc(C)n2)cc1,.,.,.,/,.,.
SMILES,FLuc counter,ELG1 repair inh,ELG1 genotoxic,SMN2 splice enh,Rab9 promoter act,NPC1 prom act
Cn1cc(/C=C2/SC(=O)N(c3ccccc3)C2=O)c2ccccc21,6µM,?,.,.,6.3µM,?
O=C(NC1CCCCC1)C(=O)c1c[nH]c2ccccc12,11µM,?,15µM,/,3.2µM,?
Cc1cccc(-c2nsc(SCC(=O)Nc3cc(C)on3)n2)c1,.,?,.,.,.,.
N#C/C(C(N)=O)=c1/ccc2c(c1)N1C3=C(CCCC3)CC3CCCCC31N=2 (stereo not given),8.5µM,21µM,.,.,.,.
O=C(O)C1CCCCC1C(=O)Nc1ccc(S(=O)(=O)N2CCCCC2)cc1 (stereo not given),.,.,.,/,.,.
O=C(OCc1csc(-c2ccccc2)n1)c1cccs1,0.536µM,?,?,.,?,?
COC(=O)c1cccc(Nc2nc(-c3cccnc3)nc3ccccc23)c1,.,7.3µM,.,/,.,.
